PubChem BioAssay (EPA / NIEHS)
Where “and” joins values, the source holds several entries; their conditions need not be identical. Identical values can stand only once. Inconclusive results are not listed. The source holds several records for some structures; these can differ, active in one and inactive in another. Calls of active or inactive are those of the source. Rule for the calls, unless noted: active = hit-call score of the fitted dose curve at least 0.9, where 1 is the maximum; inactive = score below 0.9.

What was measured:
[1] = ATG_PBREM_CIS: Attagene CIS-FACTORIAL HepG2 Assay for human Phenobarbital-responsive Enhancer Module (PBREM) (AID 2282955); settings: HepG2 PBREM cis-reporter, Attagene multiplexed transcription; actives raise or lower the signal
How it was run: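 Cells were transfected with cis-element reporter units and treated for 24 h, after which RNA was extracted and reporter transcripts measured by RT-PCR and capillary electrophoresis.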

[2] = ATG_PXRE_CIS: Attagene CIS-FACTORIAL HepG2 Assay for human Pregnane X Receptor Element (PXRE) (AID 2282957); settings: HepG2 Attagene CIS-FACTORIAL PXRE reporter, mRNA; actives raise or lower the signal
How it was run: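 Multiplexed cis-reporter assay in transiently transfected human HepG2 cells; 24 h chemical exposure. Reporter transcripts quantified by RT-PCR with fluorescent labeling and capillary electrophoresis.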

[3] = ATG_PPRE_CIS: Attagene CIS-FACTORIAL HepG2 Assay for human Peroxisome Proliferator-activated Response Element (PPRE) (AID 2282958); settings: HepG2 PPRE cis-element reporter, Attagene transcription factor profiling; actives raise or lower the signal
How it was run: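 In this cell-based multiplex, a PPRE cis element drives a reporter sequence in transiently transfected HepG2 cells. Following 24 h treatment, labeled cDNA amplicons are sized and quantified by capillary electrophoresis, with DMSO defining baseline.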

[4] = ATG_RORE_CIS: Attagene CIS-FACTORIAL HepG2 Assay for human RAR-related Orphan Receptor Element (RORE) (AID 2282959); settings: HepG2 Attagene cis-factorial RORE reporter, mRNA; actives raise or lower the signal
How it was run: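 Endogenous factor activity at a cis response element is read as reporter transcript levels in HepG2 cells, 24 h post-dose. Transcripts are quantified by RT-PCR with capillary electrophoresis, and data fitted in both directions against DMSO.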

[5] = ATG_Sox_CIS: Attagene CIS-FACTORIAL HepG2 Assay for human SRY-box transcription factor (SOX) (AID 2282960); settings: HepG2 Attagene cis-factorial SOX reporter, mRNA; actives raise or lower the signal
How it was run: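 Measures mRNA induction of a SOX1-associated reporter in HepG2 after 24 h dosing. Fluorescently labelled RT-PCR fragments are separated by capillary electrophoresis, and gain or loss relative to DMSO control is fitted.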

[6] = molecular target: Transcription factor Sp1 (Homo sapiens) (UniProt P08047); assay: ATG_Sp1_CIS: Attagene CIS-FACTORIAL HepG2 Assay for human Specificity Protein 1 (Sp1) (AID 2282961); settings: HepG2 Sp1 cis-reporter transcription, actives raise or lower the signal
How it was run: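 Cells: HepG2, transiently transfected with cis-regulated multiplexed reporters. Exposure: 24 h. Detection: reporter transcripts amplified, fluorescently labeled, restriction-digested and sized by capillary electrophoresis. Analysis: bidirectional fit relative to DMSO.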

[7] = ATG_SREBP_CIS: Attagene CIS-FACTORIAL HepG2 Assay for human Sterol Regulatory Element Binding (SREBP) (AID 2282962); settings: HepG2 Attagene cis-factorial SREBP reporter, mRNA; actives raise or lower the signal
How it was run: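 HepG2 cells transiently transfected with multiplexed cis-promoter reporter units sensing endogenous transcription factors; reporter mRNA measured 24 h after dosing by RT-PCR, 6-FAM labeling, HpaI digestion and capillary electrophoresis. Bidirectional fit versus DMSO.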

[8] = molecular target: Signal transducer and activator of transcription 3 (Homo sapiens) (UniProt P40763); assay: ATG_STAT3_CIS: Attagene CIS-FACTORIAL HepG2 Assay for human Signal Transducer and Activator of Transcription 3 (STAT3) (AID 2282963); settings: HepG2, Attagene cis-factorial STAT3 reporter transcription; actives raise or lower the signal
How it was run: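 Values derive from bidirectional fits relative to DMSO of reporter mRNA levels, measured by RT-PCR with capillary electrophoresis, in HepG2 cells carrying transiently transfected cis-regulated reporter units and exposed 24 h.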

[9] = ATG_TA_CIS: Attagene CIS-FACTORIAL HepG2 Assay for human TA Basal Promoter (AID 2282964); settings: HepG2 Attagene CIS-factorial TA basal promoter reporter; actives raise or lower the signal
How it was run: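 Multiplexed mRNA reporter assay, HepG2, 24 h. Reporter cDNA amplified, 6-FAM primer-extended, HpaI-cut, CE-sized; DMSO = negative control and baseline.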

[10] = ATG_TCF_b_cat_CIS: Attagene CIS-FACTORIAL HepG2 Assay for human T-Cell-Factor with beta-catenin (TCF/b-cat) (AID 2282965); settings: HepG2 TCF/beta-catenin cis-reporter transcription, actives raise or lower the signal
How it was run: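 HepG2, transient MRTU transfection, cis-element-driven reporters (endogenous TFs). 24 h compound exposure. Readout: reporter mRNA by RT-PCR + 6-FAM primer extension, HpaI digest, capillary electrophoresis. Gain/loss fit vs DMSO baseline.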

[11] = ATG_TAL_CIS: Attagene CIS-FACTORIAL HepG2 Assay for human TAL Basal Promoter (AID 2282966); settings: HepG2 Attagene cis-factorial TAL promoter reporter; actives raise or lower the signal;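 note: background control endpoint measuring basal TAL promoter reporter mRNA not a specific factor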
How it was run: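 Steps: transfect HepG2 with multiple reporter transcription units; dose 24 h; isolate RNA, reverse-transcribe, PCR-amplify, label with 6-FAM, digest with HpaI; resolve by capillary electrophoresis. Bidirectional fitting against DMSO baseline.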

[12] = ATG_TGFb_CIS: Attagene CIS-FACTORIAL HepG2 Assay for human Transforming Growth Factor (TGF) (AID 2282967); settings: HepG2 Attagene CIS TGFb reporter, mRNA transcription; actives raise or lower the signal
How it was run: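 Transcript-level reporter readout: HepG2 transfectants, 24 h exposure, RNA to cDNA, reporter-specific PCR, fluorescent primer extension, capillary sizing against ROX standards. Gain- or loss-of-signal relative to DMSO.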

[13] = ATG_VDRE_CIS: Attagene CIS-FACTORIAL HepG2 Assay for human Vitamin D Receptor Element (VDRE) (AID 2282968); settings: HepG2 VDRE cis-reporter transcription, actives raise or lower the signal
How it was run: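 Cell-based multiplexed reporter format in human liver HepG2 cells, 24 h post-dose. Fluorescence from capillary electrophoresis of reporter cDNA gives the signal, with DMSO as negative control and baseline.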

[14] = molecular target: Nuclear receptor subfamily 1 group I member 3 (Homo sapiens) (UniProt Q14994); assay: ATG_CAR_TRANS: Attagene TRANS-FACTORIAL HepG2 Assay for human Constitutive Androstane Receptor (CAR) (AID 2282969; active = hit-call score of the fitted dose curve at least 0.9, where 1 is the maximum;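 note: activators raise reporter mRNA above DMSO so AC50 marks induction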); settings: HepG2 Attagene TRANS-FACTORIAL CAR reporter
How it was run: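 HepG2 cells transiently transfected with GAL4-UAS reporter units; TRANS format reads activity of exogenous chimeric NR-Gal4 protein. After 24 h dosing, reporter mRNA quantified by RT-PCR, 6-FAM labelling and capillary electrophoresis; gain of signal fitted against DMSO.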

[15] = molecular target: Estrogen receptor (Homo sapiens) (UniProt P03372); assay: ATG_ERa_TRANS: Attagene TRANS-FACTORIAL HepG2 Assay for human Estrogen Receptor alpha (ERa) (AID 2282970; active = hit-call score of the fitted dose curve at least 0.9, where 1 is the maximum); settings: HepG2 Attagene TRANS ERa GAL4 reporter, mRNA
How it was run: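 Multiplexed cell-based reporter format in HepG2: chimeric ERa-Gal4 protein drives GAL4-UAS reporter transcription. Fluorescent reporter mRNA quantified by capillary electrophoresis 24 hours after dosing; endpoint fitted as signal gain against DMSO.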

[16] = molecular target: Steroid hormone receptor ERR1 (Homo sapiens) (UniProt P11474); assay: ATG_ERRa_TRANS: Attagene TRANS-FACTORIAL HepG2 Assay for human Estrogen-Related Receptor alpha (ERRa) (AID 2282971; active = hit-call score of the fitted dose curve at least 0.9, where 1 is the maximum); settings: HepG2 Attagene TRANS reporter, ERRa transactivation
How it was run: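 Signal gain relative to DMSO for an ERRa-Gal4 chimeric receptor, read as reporter mRNA by RT-PCR/capillary electrophoresis. Human HepG2 liver cells, transient multiplex reporter transfection, 24 h chemical exposure.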

[17] = molecular target: X-box-binding protein 1 (Homo sapiens) (UniProt P17861); assay: ATG_Xbp1_CIS: Attagene CIS-FACTORIAL HepG2 Assay for human X-box Binding Protein 1 (XBP1) (AID 2282972); settings: HepG2 XBP1 cis-element reporter, Attagene multiplex; actives raise or lower the signal
How it was run: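 HepG2 cells transiently transfected with multiple cis-element reporter units report endogenous TF activity; 24 h exposure, then reporter mRNA measured by RT-PCR, 6-FAM labelling, HpaI digestion and capillary electrophoresis. Bidirectional fitting versus DMSO.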

[18] = ATG_GAL4_TRANS: Attagene TRANS-FACTORIAL HepG2 Assay for GAL4 (Internal Marker) (AID 2282976; active = hit-call score of the fitted dose curve at least 0.9, where 1 is the maximum); settings: HepG2 Attagene TRANS GAL4 internal marker reporter
How it was run: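 Liver HepG2 line bearing multiplexed GAL4-UAS reporter constructs; 24 h chemical treatment. Transcripts were quantified as fluorescent fragments on capillary electrophoresis after RT-PCR and HpaI cut, with activity fitted upward from DMSO.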

[19] = molecular target: Paired box protein Pax-6 (Homo sapiens) (UniProt P26367); assay: ATG_Pax6_CIS: Attagene CIS-FACTORIAL HepG2 Assay for human Paired Box 6 (PAX6) (AID 2282956); settings: HepG2 CIS-FACTORIAL PAX6 reporter transcription, RNA readout; actives raise or lower the signal
How it was run: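 HepG2 cells transiently transfected with cis-promoter-driven multiplexed reporter units sensing endogenous transcription factor activity; 24 h chemical exposure. Reporter mRNA quantified by RT-PCR, 6-FAM labelling, HpaI digestion and capillary electrophoresis; bidirectional fit versus DMSO baseline.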

[20] = ATG_M_19_TRANS: Attagene TRANS-FACTORIAL HepG2 Assay for M19 Transcription Factor (Internal Marker) (AID 2282974; active = hit-call score of the fitted dose curve at least 0.9, where 1 is the maximum); settings: HepG2 Attagene TRANS-FACTORIAL M19 internal marker reporter
How it was run: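 Reporter mRNA induction was measured in transfected HepG2 cells 24 h after dosing. Endpoint fitted upward relative to DMSO and serves as a background control within the multiplexed TRANS panel.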

Measured: AC50

Sequence of X-box-binding protein 1 (Homo sapiens) (P17861 whole entry, looked up): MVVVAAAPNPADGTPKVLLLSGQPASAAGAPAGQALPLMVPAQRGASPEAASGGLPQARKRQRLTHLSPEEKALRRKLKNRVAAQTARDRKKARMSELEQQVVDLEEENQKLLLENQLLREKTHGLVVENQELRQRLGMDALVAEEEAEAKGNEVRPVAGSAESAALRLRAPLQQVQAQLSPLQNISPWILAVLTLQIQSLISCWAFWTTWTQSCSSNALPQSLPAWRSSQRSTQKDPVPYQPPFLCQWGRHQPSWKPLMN
Sequence of Transcription factor Sp1 (Homo sapiens) (P08047 whole entry, looked up): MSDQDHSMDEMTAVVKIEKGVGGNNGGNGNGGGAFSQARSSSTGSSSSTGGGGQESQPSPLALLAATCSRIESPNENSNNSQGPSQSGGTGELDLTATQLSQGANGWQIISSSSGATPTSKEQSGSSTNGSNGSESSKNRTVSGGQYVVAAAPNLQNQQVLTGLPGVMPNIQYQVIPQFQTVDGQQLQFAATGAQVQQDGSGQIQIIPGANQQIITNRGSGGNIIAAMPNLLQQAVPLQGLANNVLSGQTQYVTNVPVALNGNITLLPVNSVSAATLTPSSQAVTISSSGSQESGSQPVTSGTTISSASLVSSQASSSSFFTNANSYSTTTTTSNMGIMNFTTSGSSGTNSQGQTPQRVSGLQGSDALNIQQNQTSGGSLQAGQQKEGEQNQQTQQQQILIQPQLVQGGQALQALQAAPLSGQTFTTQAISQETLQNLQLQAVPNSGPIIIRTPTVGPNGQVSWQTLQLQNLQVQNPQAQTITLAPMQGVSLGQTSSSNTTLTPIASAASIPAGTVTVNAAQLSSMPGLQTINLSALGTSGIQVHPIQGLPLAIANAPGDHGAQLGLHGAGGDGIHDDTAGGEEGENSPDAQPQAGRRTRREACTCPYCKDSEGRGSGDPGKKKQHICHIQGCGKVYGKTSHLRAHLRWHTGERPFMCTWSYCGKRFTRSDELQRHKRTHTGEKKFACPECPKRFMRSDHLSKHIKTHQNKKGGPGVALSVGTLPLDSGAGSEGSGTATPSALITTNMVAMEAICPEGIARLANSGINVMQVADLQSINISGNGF
Sequence of Signal transducer and activator of transcription 3 (Homo sapiens) (P40763 whole entry, looked up): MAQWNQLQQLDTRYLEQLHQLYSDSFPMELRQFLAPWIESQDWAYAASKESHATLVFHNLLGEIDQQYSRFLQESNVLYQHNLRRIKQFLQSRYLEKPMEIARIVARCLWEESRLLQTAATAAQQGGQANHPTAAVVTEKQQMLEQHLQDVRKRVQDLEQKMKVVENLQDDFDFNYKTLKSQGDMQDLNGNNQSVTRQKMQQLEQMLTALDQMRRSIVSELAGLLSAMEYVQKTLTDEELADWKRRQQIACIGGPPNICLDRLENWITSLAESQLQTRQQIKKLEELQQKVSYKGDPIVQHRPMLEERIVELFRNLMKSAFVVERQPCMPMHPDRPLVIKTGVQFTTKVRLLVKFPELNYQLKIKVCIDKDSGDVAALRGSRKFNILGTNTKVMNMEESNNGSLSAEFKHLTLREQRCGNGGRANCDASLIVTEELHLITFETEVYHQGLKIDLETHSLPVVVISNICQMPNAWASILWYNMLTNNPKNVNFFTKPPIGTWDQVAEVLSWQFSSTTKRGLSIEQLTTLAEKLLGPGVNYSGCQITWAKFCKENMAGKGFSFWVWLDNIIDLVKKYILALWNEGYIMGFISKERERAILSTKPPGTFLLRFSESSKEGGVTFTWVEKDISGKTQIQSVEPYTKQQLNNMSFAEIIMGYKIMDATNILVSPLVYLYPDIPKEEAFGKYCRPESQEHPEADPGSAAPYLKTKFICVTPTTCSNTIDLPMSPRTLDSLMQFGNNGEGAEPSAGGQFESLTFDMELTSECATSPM
Sequence of Steroid hormone receptor ERR1 (Homo sapiens) (P11474 whole entry, looked up, the tested form may be a part): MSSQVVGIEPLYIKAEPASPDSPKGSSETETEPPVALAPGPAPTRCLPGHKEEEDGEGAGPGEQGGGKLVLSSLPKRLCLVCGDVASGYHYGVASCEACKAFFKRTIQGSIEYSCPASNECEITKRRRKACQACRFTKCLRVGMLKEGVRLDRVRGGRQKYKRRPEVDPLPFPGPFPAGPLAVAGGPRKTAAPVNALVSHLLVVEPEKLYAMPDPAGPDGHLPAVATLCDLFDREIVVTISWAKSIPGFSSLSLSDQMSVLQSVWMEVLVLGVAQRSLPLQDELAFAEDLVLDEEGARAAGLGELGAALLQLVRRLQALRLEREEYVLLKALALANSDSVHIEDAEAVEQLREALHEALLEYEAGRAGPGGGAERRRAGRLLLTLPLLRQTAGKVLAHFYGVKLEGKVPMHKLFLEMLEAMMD
Sequence of Nuclear receptor subfamily 1 group I member 3 (Homo sapiens) (Q14994 whole entry, looked up, the tested form may be a part): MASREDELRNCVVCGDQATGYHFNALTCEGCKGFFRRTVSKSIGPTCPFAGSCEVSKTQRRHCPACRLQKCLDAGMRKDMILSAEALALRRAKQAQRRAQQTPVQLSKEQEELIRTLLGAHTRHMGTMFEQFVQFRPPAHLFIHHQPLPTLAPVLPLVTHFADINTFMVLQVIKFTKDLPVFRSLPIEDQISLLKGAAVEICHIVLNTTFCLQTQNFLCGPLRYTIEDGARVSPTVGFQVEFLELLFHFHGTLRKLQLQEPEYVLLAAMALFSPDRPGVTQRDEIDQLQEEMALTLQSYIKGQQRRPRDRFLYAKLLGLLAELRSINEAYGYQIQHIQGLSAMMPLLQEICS
Sequence of Estrogen receptor (Homo sapiens) (P03372 whole entry, looked up, the tested form may be a part): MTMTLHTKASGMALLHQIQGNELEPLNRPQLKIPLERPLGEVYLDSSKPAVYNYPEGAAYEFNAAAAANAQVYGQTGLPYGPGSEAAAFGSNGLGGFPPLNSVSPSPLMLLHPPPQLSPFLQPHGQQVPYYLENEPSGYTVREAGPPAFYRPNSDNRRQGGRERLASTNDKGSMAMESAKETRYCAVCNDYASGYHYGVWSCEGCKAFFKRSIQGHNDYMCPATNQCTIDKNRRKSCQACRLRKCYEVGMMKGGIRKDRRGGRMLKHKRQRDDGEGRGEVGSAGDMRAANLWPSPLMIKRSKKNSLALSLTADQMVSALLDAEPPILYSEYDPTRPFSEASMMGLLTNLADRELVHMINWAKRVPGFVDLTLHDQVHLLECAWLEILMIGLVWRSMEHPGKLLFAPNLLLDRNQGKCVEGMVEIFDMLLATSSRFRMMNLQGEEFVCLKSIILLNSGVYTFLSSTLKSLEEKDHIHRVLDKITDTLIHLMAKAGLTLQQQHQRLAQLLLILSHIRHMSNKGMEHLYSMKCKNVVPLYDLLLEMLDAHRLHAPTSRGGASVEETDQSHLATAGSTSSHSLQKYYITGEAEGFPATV
Sequence of Paired box protein Pax-6 (Homo sapiens) (P26367 whole entry, looked up): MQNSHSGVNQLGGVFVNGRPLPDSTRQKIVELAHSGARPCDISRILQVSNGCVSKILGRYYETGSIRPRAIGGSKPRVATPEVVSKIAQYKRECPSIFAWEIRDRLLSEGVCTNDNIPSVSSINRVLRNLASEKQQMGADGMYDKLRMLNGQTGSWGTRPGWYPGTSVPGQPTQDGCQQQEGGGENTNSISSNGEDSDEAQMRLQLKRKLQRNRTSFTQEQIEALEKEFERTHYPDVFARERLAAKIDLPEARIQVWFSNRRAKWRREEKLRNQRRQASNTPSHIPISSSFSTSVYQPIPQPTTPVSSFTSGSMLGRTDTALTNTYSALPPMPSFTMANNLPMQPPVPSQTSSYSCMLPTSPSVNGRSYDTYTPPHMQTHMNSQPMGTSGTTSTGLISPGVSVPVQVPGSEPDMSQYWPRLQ

OC(O)(C(F)C(O)(O)C(F)(F)F)C(F)(F)F
inactive: [1] | [2] | [3] | [4] | [5] | [8] | [9] | [10] | [12] | [13] | [14] | [15] | [16] | [18]
active: [3] 3.62 µM | [6] 64.6 µM and 96.6 µM | [7] 66.4 µM and 37.5 µM | [10] 3.07 µM | [11] 51.9 µM and 25.8 µM | [15] 194 µM | [17] 61.9 µM and 33 µM

O=S(=O)(O)c1ccc(N=Nc2c(O)ccc3cc(S(=O)(=O)O)ccc23)cc1
not listed: [3] | [5] | [17] | [18]
inactive: all other assays above

OCC(CO)(CO)CO
not listed: [11] | [16] | [17] | [18] | [19]
inactive: all other assays above

CCN(CC)C(=S)SSC(=S)N(CC)CC
active: [1] 166 µM | [2] 161 µM | [6] 150 µM | [7] 157 µM | [10] 118 µM | [13] 117 µM
not listed: [5] | [16] | [17] | [18] | [19]
inactive: all other assays above

O=C(O)CO
not listed: [5] | [16] | [19]
inactive: all other assays above

Cn1cc[nH]c1=S
not listed: [14] | [15] | [16] | [17] | [19] | [20]
inactive: all other assays above

c1ccc2c(c1)-c1cccc3c1c-2cc1ccccc13
active: [3] 2.26 µM
inactive: [1] | [2] | [3] | [4] | [6] | [7] | [8] | [9] | [10] | [12] | [13] | [14] | [15] | [17] | [20] | [18]

NC(=O)N(O)[C@@H]1COc2cc(OCc3ccccc3)ccc21
not listed: [5] | [16] | [17] | [19] | [20]
inactive: all other assays above

OCCOCCOCCO
not listed: [3] | [5] | [11] | [16] | [17] | [18]
inactive: all other assays above

COCc1nnc(-c2ccc[n+]([O-])c2)n1-c1c(Cl)c(Cl)cc2[nH]c(=O)c(=O)[nH]c12
not listed: [1] | [3] | [5] | [14] | [16] | [19] | [20]
inactive: all other assays above

CC(C)CCCCCCOC(=O)C1CCCCC1C(=O)OCCCCCCC(C)C (stereo unspecified)
active: [2] 1.17 µM
not listed: [1] | [5] | [14] | [15] | [16] | [18]
inactive: all other assays above

OC(Cn1cncn1)(Cn1cncn1)c1ccc(F)cc1F
not listed: [1] | [14] | [16] | [17] | [18]
inactive: all other assays above

O=C(O)c1cccc(C(=O)O)c1
inactive: [2] | [3] | [4] | [6] | [7] | [8] | [9] | [10] | [12] | [20] | [18]

CCCC(CCC)C(=O)O
not listed: [1] | [3] | [4] | [14] | [16] | [17]
inactive: all other assays above

CCCCCCCCCC
not listed: [1] | [11] | [14] | [16] | [17] | [18]
inactive: all other assays above

COc1cc2c(c(OC)c1OC)-c1ccc(OC)c(=O)cc1[C@@H](NC(C)=O)CC2
inactive: [19] | [2] | [4] | [6] | [7] | [8] | [9] | [12] | [13] | [17]
active: [10] 0.348 µM

CCCCCCCCN(C)C
active: [13] 0.00907 µM
not listed: [1] | [3] | [11] | [14] | [18]
inactive: all other assays above
